Compounds with a hit are over-represented: about 19% of the library has one in this group of screens.
TGFb inhibitor = inhibitors of TGF-b signaling. HepG2 CAGA-GFP TGF-b/SMAD3 reporter, GFP fluorescence, 18 h; TGF-beta stimulated, 500 pg/mL final. Potency, µM (series often up to 46.1 µM), without a hit: at the highest dose activity, negative = inhibition, actives largely listed as inhibitors. 410,000 tested, 1.2% active. AID 588855; also: potency is read from the fitted curve at half-maximal effect; % is scaled to controls: 0 for no effect and ±100 for the full control effect; nearly all actives have a fitted effect of over 65% in size
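HEPG2 CAGA-GFP cells (1000/well, DMEM with 1% FBS) were pre-incubated 2 h at 37 degrees C, given compound by pin tool, then stimulated with TGF-beta at 500 pg/mL final for 18 h before per-cell GFP fluorescence imaging.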
IL-1B inflam inh = inhibitors of inflammasome signaling (IL-1 beta secretion). THP-1 LPS/ATP IL-1B secretion, AlphaLISA, 16 h; hits give low values. activity change, % at 57.5 µM. 360,000 tested, 4.7% active; in the data active = activity change below about -50%; inconclusive = mostly about -30% to -49%; also: % is scaled to controls: 0 for no effect and ±100 for the full control effect
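Secreted IL-1B measured by AlphaLISA bead assay after 16 h compound exposure of THP-1 cells; compounds (final up to 57.5 uM) added 1 h before LPS (250 ng/mL) and ATP (1.25 mM) stimulation; lower signal means less secretion.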
HepG2 tox = kills HepG2 cells in TGF-b inhibitor counter-screen | HepG2 CAGA-GFP viability, ATP luminescence, 18 h | Potency, µM (series often up to 46.1 µM), inactives show at the highest dose activity change, negative = cytotoxicity, actives largely listed as cytotoxic | 410,000 tested, 0.76% active | AID 588856; also: potency is read from the fitted curve at half-maximal effect
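HepG2 CAGA-GFP cells (1000/well, DMEM with 1% FBS) received compound, then TGF-beta at 500 pg/mL final, and were incubated 18 hours at 37 degrees C. Viability was read by CellTiter-Glo luminescence. Media-only wells were set as complete cell-killing and DMSO as no toxicity.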
DT40 TDP1 CPT = growth inhibition of DT40 Tdp1-/-;hTDP1 cells with camptothecin (screen for TDP1 inhibitors); chicken DT40 Tdp1-/-;hTDP1 cells + 20 nM CPT, ATP luminescence, 48 h; Potency, µM (doses to about 46.2 µM), for inactives: top-dose activity change, negative = growth inhibition, most hits filed as inhibitors; 420,000 tested, 12% active; AID 686979; also: potency is read from the fitted curve at half-maximal effect; % is scaled to controls: 0 for no effect and ±100 for the full control effect; nearly all actives have a fitted effect of over 55% in size
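Chicken DT40 Tdp1-/- cells stably complemented with human TDP1 were seeded at 400 cells/well in medium containing 20 nM camptothecin, exposed to pin-transferred compounds, and grown at 37 °C for at least 48 hr. Viability was read as ATP luminescence.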
TDP1 cell noCPT = qHTS for Inhibitors of human tyrosyl-DNA phosphodiesterase 1 (TDP1): qHTS in cells in absence of CPT. DT40 Tdp1-/- hTDP1 cells, no CPT, ATP luminescence, 48 h. Potency, µM (highest dose often 46.2 µM), inactives show at the highest dose activity change, negative = growth inhibition, actives largely listed as inhibitors. 420,000 tested, 15% active; also: potency is read from the fitted curve at half-maximal effect; % is scaled to controls: 0 for no effect and ±100 for the full control effect; nearly all actives have a fitted effect of over 55% in size
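DT40 Tdp1-/-;hTDP1 cells, no CPT (DMSO vehicle only), 400 cells/well; compounds pin-transferred; ≥48 hr, 37 °C; CellTiter-Glo 30 min RT dark, luminescence read.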
TDP1 block = blocks human tyrosyl-DNA phosphodiesterase 1; recombinant TDP1, AlphaScreen DNA substrate cleavage; Potency, µM (series often up to 130 µM), inactives show at the highest dose activity change, negative = inhibition, most hits filed as inhibitors; 350,000 tested, 0.28% active; also: potency is read from the fitted curve at half-maximal effect; % is scaled to controls: 0 for no effect and ±100 for the full control effect; nearly all actives have a fitted effect of over 40% in size
Target sequence (Q9NUW8 whole entry, looked up): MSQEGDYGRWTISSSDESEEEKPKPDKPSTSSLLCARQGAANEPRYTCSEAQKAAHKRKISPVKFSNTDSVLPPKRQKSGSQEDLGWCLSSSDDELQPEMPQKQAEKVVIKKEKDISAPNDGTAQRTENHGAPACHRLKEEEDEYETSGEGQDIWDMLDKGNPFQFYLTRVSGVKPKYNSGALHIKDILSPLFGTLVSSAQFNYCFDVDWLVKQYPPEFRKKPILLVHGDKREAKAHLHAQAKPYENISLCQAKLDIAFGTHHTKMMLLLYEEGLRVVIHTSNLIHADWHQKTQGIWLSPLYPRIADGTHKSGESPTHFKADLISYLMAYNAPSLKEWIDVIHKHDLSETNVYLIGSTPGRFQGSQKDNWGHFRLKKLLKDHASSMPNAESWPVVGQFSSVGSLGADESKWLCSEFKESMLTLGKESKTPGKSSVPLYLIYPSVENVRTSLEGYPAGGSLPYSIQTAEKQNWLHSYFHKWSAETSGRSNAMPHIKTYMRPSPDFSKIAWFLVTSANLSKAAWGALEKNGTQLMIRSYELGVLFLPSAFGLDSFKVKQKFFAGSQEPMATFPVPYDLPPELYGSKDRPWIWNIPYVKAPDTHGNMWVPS
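AlphaScreen read-out: signal falls as enzyme removes the 3' tyrosine-FITC from a 5'-biotinylated DNA oligo (15 nM, 5 min, RT). Enzyme was E. coli-made recombinant Tdp1 at 1 nM, exposed to compound for 15 min beforehand; beads 10 ug/ml, 10 min.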
* = called active by the depositor; u = inconclusive; x = not tested or not shown; ! = not active in a repeat; [ ] = remark or other dose. Unless noted, calls follow the shape of the dose curve; as a rule, active = well fitted curve in the direction sought with a large enough effect; inconclusive = small, poorly fitted or top-dose-only effect, or another doubt; inactive = no such curve, though single readings can be large; an effect the other way counts as inactive or inconclusive.

SMILES | TGFb inhibitor | IL-1B inflam inh | HepG2 tox | DT40 TDP1 CPT | TDP1 cell noCPT | TDP1 block
COc1ccc(-c2noc(CCC(=O)NCCCN3CCN(c4ccc(F)cc4)CC3)n2)cc1 | -28% | 0 | -39% | 18µM* | 18µM* | 0%
COc1ccc(Nc2nc(C(=O)NCc3ccco3)cs2)cc1 | u | -4 | -43% | 23µM* | u | x
C[C@H]1[C@H](C)CC[C@]2(C=O)CC[C@]3(C)C(=CC[C@@H]4[C@@]5(C)C[C@@H](O)[C@H](O)[C@@](C)(CO)[C@@H]5CC[C@]43C)[C@H]12 | x | x | x | x | x | 12%
COc1cc(-c2cnc3ccccc3c2)cc2c1OCCN(S(=O)(=O)C[C@]13CC[C@H](CC1=O)C3(C)C)C2 | x | x | x | 22%[9.04 µM] | u | x
COc1ccc(OC)c(N/C(=N\c2nc(C)cc(C)n2)NC(=O)c2ccco2)c1 | x | x | x | x | x | -3%
Cc1ccccc1CNc1ccc(C(CC(N)=O)NC(=O)c2ccccc2)cc1[N+](=O)[O-] (stereo not given) | -23% | -78* | -38% | 16µM* | 23µM* | 2%
CCN(CC)CCNC(=O)c1cc2c(-c3ccc(Cl)cc3)nn(C)c2s1 | 11µM* | -90* | -65% | u | u | 0%
CCOC(=O)C1CCCN(C(=O)c2sc3nc(C)nc(N(CC)CC)c3c2C)C1 (stereo not given) | 2% | 0 | -16% | 23µM* | u | 5%
COc1ccccc1NC(=O)N(CCN1CCOCC1)Cc1cc2cc(C)cc(C)c2[nH]c1=O | -1% | -28 | 19% | 1% | -29% | 7%
CCOc1c2ccc(C(=O)NCc3ccco3)cc2nn1CCOC | 0% | 15 | 5% | -2% | 0% | 5%
COc1cccc(C(=O)NNC(=O)c2ccc3ccccc3c2O)c1 | u | 51 | -37% | u | 9.2µM* | x
C(=C\c1ccnc2ccccc12)/c1ccc(N2CCNCC2)cc1 | u | x | -49% | u | 14µM* | x
O=C(CCc1nnc2n(CCc3ccccc3)c(=O)c3ccccc3n12)NCCCN1CCCCC1 | -6% | u | 3% | u | u | 2%
COc1ccccc1NC(=O)CN1CCN(CC(=O)Nc2ccc(F)cc2)CC1 | -11% | -10 | -45% | -21% | u | 7%
CC(C)CCNC(=O)COC(=O)/C=C/c1ccc2ccccc2n1 | -12% | -59* | 31% | u | u | -3%
O=C(C[n+]1cnn(CC(=O)c2ccc(Cl)cc2Cl)c1)c1ccc([N+](=O)[O-])cc1 | -11% | -71* | -69% | u | u | 5%
COc1ccccc1-n1c(SCC(=O)N2CCOCC2)nc(O)c(Cc2ccccc2)c1=O | 19% | 15 | -4% | -17% | -5% | 3%
CCCCOc1ccc(OC(=O)Nc2cc(Cl)ccc2OC)cc1 | -1% | 0 | -2% | 18µM* | 15µM* | x
O=C(NN1CCOCC1)c1cccc(Cl)c1 | -11% | 15 | -1% | -4% | 21% | 1%
COc1ccc(C2CC(=O)Nc3c2c(=O)n(C)c2nc4ccccc4n32)cc1 (stereo not given) | -11% | x | -44% | x | x | -2%
COc1ccc(OC)c(S(=O)(=O)N2CCN(c3ccccc3)CC2)c1 | -5% | -9 | -8% | 11% | 5% | x
Cc1ccc(N(CCC#N)C(=O)CCl)cc1C | u | -98* | 11µM* | u | 7.3µM* | 0%
O=C(Nc1nc2c(s1)CCCC2)c1cc2n(n1)C(C(F)(F)F)CC(C1CC1)N2 (stereo not given) | -8% | -60* | -11% | -25% | u | 7%
Cc1ccc(Nc2c(-c3ccccn3)nc3cccc(C)n23)cc1 | u | u | -36% | 2.6µM* | 2.1µM* | 11%
COc1ccccc1CNC(=O)/C(C#N)=C/c1ccc(OC)c(OC)c1OC | -1% | 0 | -41% | -12% | -13% | x
SMILES | TGFb inhibitor | IL-1B inflam inh | HepG2 tox | DT40 TDP1 CPT | TDP1 cell noCPT | TDP1 block
CN(C(=O)c1ccc(NC(=O)Cc2ccc(NC(=O)C3CCCN(C(=O)C4CC4)C3)cc2)cc1)C1CCCC1 (stereo not given) | 14% | -6 | 3% | u | u | x
Cc1cc(C(=O)NCc2nnc3n2CCN(Cc2ccc(F)cc2F)CC3)c(C)o1 | x | x | x | -25% | -9% | x
CCOc1cc(Br)ccc1S(=O)(=O)N1CC(C)OC(C)C1 (stereo not given) | u | 9 | -74% | 26µM* | u | 2%
CCC(C)N(C(=O)CSc1nc(C)nc2ccccc12)C1CCS(=O)(=O)C1 (stereo not given) | -21% | -59* | 1% | 1% | u | 2%
COc1ccc(OC)c(CNCc2c(C(=O)O)n(Cc3ccccc3)c3cc(OC)ccc23)c1 | -8% | x | -2% | u | u | 3%
Cc1cccc(C(=O)NCC(=O)N2CCN(c3ccc(Cl)cc3)CC2)c1 | 0% | -12 | -27% | u | u | x
COc1ccc(S(=O)(=O)N2Cc3ccccc3CC2C(=O)Nc2cccc(C)c2)cc1OC (stereo not given) | -26% | x | -13% | u | 9.2µM* | -2%
Cc1cccc(-n2c(C)cc(C(=O)C(=O)Nc3nncs3)c2C)c1 | -1% | x | -6% | -9% | -1% | 9%
CCOC(=O)c1cnc2c(C)c(Cl)ccc2c1N1CCN(CC)CC1 | 23% | -82* | -21% | u | u | 7%
CCC(C)NC(=O)CCC(=O)N1Cc2ccccc2Oc2ncccc21 (stereo not given) | 1% | x | 9% | -11% | -15% | 2%
CCOC(=O)c1cccc(NC(=O)CSc2cc(=O)n(C)c3ccccc23)c1 | u | x | -37% | 21µM* | u | -2%
N/C(=N\OC(=O)c1cc(-c2ccccc2)nc2ccccc12)c1ccccn1 | 5% | -26 | -1% | 13µM* | 12µM* | 9%
COc1ccccc1N1CCN(C(=O)c2ccc(CN3CCc4ccccc4C3)cc2)CC1 | -4% | -14 | -28% | 16µM* | u | 3%
CCc1ccccc1NC(=O)C1=CC(c2ccc3c(c2)OCO3)=NS(=O)(=O)N1C | -41% | x | -7% | u | -29% | -6%
CCCCC/C=C\C/C=C\C[C@H](O)/C=C/C=C\CCCC(=O)O | x | x | x | x | x | 1%
O=C(NCCCN1CCOCC1)/C(=C/c1ccc(-c2cccc([N+](=O)[O-])c2)o1)NC(=O)c1ccccc1 | -2% | u | -33% | u | u | x
Nc1cc(=O)nc(SCC(=O)Nc2ccc(F)cc2)n1-c1cccc(Cl)c1 | -4% | x | -5% | 1% | -13% | 7%
